# Laboratory results from article PMC7862700, “An all-to-all approach to the identification of sequence-specific readers for epigenetic DNA modifications on cytosine”.
# How the values were obtained:
# Experiment in all cases: DAPPL (digital affinity profiling via proximity ligation, sequencing); 10 mM Tris-HCl pH 7.5, 50 mM NaCl, 1 mM DTT, 4% glycerol, room temperature, 30 min; GST-TFs on glutathione beads, 16-mer random dsDNA library, 0.1% formaldehyde crosslink after washing; high values mean tight binding
# [1] = biological target: T1, FLI1 (Homo sapiens, UniProt Q01543 1-452); conditions: protein: recombinant; tags: N-terminal GST; dsDNA, one strand shown
# T1 sequence: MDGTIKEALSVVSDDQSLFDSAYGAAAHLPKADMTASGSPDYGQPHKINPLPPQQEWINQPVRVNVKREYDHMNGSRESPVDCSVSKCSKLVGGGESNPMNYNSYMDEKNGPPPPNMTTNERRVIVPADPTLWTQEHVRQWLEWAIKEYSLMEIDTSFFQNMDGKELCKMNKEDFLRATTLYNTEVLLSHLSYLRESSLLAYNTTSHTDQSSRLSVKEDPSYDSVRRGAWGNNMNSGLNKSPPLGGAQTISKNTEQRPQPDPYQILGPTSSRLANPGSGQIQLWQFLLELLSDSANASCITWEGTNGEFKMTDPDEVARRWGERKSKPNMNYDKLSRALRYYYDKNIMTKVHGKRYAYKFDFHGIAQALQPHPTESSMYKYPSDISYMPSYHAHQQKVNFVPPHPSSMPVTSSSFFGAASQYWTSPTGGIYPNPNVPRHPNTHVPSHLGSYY
# Procedure, shortened: (§1)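 Binding signal is defined as a hexamer's read frequency for one factor over its frequency for the tag-only sample. To obtain reads, GST-fused human transcription factors were expressed in yeast, captured on glutathione beads, barcoded with DNA and pooled with that sample. Pools met 200 nmole of a 16-mer random double-stranded DNA library in Tris/NaCl/DTT/glycerol buffer for 30 min at room temperature before washing, 0.1% formaldehyde crosslinking, proximity ligation (BsaI/T4 ligase, 1 h, 37 °C), PCR and Illumina NextSeq500 sequencing.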
# [2] = biological target: T2, ELK1 (Homo sapiens, UniProt P19419 1-428); conditions: protein: recombinant; tags: N-terminal GST; dsDNA, one strand shown
# T2 sequence: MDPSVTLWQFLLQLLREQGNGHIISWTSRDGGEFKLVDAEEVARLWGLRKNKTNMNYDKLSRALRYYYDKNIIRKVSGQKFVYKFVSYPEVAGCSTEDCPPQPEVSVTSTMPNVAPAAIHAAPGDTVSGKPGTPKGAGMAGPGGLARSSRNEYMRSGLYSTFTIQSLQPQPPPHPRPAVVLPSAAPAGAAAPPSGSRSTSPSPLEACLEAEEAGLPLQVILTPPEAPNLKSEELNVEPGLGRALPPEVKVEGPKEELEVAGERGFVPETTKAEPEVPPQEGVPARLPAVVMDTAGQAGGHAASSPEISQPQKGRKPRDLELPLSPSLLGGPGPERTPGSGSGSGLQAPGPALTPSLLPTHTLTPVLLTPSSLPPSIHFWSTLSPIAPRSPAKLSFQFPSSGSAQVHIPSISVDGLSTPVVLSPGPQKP
# Procedure, shortened: as §1
# [3] = biological target: T3, GABPA (Homo sapiens, UniProt Q06546 1-454); conditions: protein: recombinant; tags: N-terminal GST; dsDNA, one strand shown
# T3 sequence: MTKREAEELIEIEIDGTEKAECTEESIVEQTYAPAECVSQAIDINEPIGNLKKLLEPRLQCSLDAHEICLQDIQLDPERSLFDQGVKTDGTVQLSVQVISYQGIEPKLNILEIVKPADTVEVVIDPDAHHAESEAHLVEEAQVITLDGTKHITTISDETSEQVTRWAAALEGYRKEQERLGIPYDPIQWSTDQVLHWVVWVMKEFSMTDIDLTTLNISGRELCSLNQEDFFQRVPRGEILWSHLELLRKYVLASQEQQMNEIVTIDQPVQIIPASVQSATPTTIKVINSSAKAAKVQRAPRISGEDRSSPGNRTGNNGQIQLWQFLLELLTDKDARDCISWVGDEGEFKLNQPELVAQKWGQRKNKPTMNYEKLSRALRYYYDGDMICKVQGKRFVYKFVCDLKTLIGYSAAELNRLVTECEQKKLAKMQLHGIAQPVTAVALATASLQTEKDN
# Procedure, shortened: as §1
# [4] = biological target: T4, ERG (Homo sapiens, UniProt P11308 1-479); conditions: protein: recombinant; tags: N-terminal GST; dsDNA, one strand shown
# T4 sequence: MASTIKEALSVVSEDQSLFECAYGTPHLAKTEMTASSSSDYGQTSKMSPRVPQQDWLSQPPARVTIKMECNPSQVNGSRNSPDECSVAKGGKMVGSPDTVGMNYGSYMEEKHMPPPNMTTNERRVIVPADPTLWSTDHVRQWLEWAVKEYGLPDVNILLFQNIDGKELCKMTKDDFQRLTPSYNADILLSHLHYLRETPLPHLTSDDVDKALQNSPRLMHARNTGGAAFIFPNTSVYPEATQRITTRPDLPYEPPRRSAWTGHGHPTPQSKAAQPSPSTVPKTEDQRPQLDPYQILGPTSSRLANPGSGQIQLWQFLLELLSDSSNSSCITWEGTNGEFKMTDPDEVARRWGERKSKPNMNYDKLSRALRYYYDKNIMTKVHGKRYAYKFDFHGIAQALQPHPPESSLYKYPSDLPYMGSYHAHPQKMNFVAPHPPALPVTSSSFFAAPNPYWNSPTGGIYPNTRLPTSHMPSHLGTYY
# Procedure, shortened: as §1
# [5] = biological target: ELF1 (Homo sapiens, UniProt P32519 1-619); conditions: protein: recombinant; tags: N-terminal GST; dsDNA, one strand shown
# Procedure, shortened: as §1
# [6] = biological target: T5, EHF (Homo sapiens, UniProt Q9NZC4 1-300); conditions: protein: recombinant; tags: N-terminal GST; dsDNA, one strand shown
# T5 sequence: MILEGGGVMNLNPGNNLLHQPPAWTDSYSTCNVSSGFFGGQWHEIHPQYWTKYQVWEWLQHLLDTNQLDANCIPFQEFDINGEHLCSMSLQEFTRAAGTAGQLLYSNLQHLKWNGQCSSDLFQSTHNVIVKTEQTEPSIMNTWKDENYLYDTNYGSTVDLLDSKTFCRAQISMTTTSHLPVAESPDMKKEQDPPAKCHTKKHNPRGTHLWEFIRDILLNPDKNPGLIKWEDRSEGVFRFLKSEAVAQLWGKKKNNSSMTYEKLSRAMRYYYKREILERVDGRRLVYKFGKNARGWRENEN
# Procedure, shortened: as §1
# [7] = biological target: SPI1 (Homo sapiens, UniProt P17947 1-270); conditions: protein: recombinant; tags: N-terminal GST; dsDNA, one strand shown
# Procedure, shortened: as §1
# [8] = biological target: SPIB (Homo sapiens, UniProt Q01892 1-262); conditions: protein: recombinant; tags: N-terminal GST; dsDNA, one strand shown
# Procedure, shortened: as §1
# [9] = biological target: T6, ELK3 (Homo sapiens, UniProt P41970 1-407); conditions: protein: recombinant; tags: N-terminal GST; dsDNA, one strand shown
# T6 sequence: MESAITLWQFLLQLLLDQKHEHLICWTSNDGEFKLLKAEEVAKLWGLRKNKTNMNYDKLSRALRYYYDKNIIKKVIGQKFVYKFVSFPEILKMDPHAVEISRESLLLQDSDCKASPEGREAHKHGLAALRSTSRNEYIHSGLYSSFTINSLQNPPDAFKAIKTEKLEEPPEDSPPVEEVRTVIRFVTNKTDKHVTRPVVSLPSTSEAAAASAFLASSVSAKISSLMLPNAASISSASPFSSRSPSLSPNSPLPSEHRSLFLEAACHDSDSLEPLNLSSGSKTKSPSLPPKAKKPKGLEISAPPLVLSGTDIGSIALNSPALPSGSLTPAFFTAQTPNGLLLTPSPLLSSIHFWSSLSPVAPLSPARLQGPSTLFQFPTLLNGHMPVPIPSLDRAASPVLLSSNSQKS
# Procedure, shortened: as §1
# [10] = biological target: T7, FEV (Homo sapiens, UniProt Q99581 1-238); conditions: protein: recombinant; tags: N-terminal GST; dsDNA, one strand shown
# T7 sequence: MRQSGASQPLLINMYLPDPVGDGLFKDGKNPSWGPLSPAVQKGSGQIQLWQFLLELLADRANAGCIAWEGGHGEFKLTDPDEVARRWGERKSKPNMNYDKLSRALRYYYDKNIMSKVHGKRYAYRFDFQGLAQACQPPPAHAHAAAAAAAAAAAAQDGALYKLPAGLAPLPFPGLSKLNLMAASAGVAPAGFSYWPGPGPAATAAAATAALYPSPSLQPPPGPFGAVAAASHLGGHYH
# Procedure, shortened: as §1
# [11] = biological target: ETV5 (Homo sapiens, UniProt P41161 1-510); conditions: protein: recombinant; tags: N-terminal GST; dsDNA, one strand shown
# Procedure, shortened: as §1
# [12] = biological target: HSF1 (Homo sapiens, UniProt Q00613 1-529); conditions: protein: recombinant; tags: N-terminal GST; chain copies: 3; dsDNA, one strand shown
# Procedure, shortened: as §1
# [13] = biological target: T8, SPIC (Homo sapiens, UniProt Q8N5J4 1-248); conditions: protein: recombinant; tags: N-terminal GST; dsDNA, one strand shown
# T8 sequence: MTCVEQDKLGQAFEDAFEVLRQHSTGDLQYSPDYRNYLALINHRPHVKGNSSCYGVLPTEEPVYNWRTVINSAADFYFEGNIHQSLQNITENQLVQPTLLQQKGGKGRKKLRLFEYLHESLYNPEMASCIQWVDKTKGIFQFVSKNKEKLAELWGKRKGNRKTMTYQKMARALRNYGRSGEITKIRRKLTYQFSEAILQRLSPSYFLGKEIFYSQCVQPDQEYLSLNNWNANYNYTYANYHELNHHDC
# Procedure, shortened: as §1
# [14] = biological target: ELF4 (Homo sapiens, UniProt Q99607 1-663); conditions: protein: recombinant; tags: N-terminal GST; dsDNA, one strand shown
# Procedure, shortened: as §1
# [15] = biological target: T9, ELK4 (Homo sapiens, UniProt P28324-2 1-405); conditions: protein: recombinant; tags: N-terminal GST; dsDNA, one strand shown
# T9 sequence: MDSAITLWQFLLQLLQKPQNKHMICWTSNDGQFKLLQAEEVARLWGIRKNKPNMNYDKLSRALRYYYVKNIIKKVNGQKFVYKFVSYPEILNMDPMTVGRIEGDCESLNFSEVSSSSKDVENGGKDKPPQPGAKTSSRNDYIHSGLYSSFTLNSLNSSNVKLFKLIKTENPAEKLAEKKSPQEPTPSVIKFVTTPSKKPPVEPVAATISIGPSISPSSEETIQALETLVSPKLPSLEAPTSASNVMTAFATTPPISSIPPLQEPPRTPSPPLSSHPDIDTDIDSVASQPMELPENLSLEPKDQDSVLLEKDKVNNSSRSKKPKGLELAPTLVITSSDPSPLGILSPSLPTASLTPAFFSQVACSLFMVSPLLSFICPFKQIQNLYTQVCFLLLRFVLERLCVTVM
# Procedure, shortened: as §1
# [16] = biological target: T10, ETV2 (Homo sapiens, UniProt O00321 1-342); conditions: protein: recombinant; tags: N-terminal GST; dsDNA, one strand shown
# T10 sequence: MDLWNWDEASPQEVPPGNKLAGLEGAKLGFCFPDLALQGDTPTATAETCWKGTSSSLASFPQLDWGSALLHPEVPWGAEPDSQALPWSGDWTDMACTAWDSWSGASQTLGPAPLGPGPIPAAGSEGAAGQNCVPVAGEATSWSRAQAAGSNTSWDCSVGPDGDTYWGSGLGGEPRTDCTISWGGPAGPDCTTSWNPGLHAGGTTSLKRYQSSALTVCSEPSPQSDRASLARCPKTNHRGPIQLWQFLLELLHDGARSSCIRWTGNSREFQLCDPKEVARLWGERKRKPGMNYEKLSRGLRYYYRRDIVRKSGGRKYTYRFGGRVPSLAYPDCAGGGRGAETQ
# Procedure, shortened: as §1
# [17] = biological target: CRX (Homo sapiens, UniProt O43186 1-299); conditions: protein: recombinant; tags: N-terminal GST; dsDNA, one strand shown
# Procedure, shortened: as §1
# [18] = biological target: ETV1 (Homo sapiens, UniProt P50549 1-477); conditions: protein: recombinant; tags: N-terminal GST; dsDNA, one strand shown
# Procedure, shortened: as §1
# ETV5, sequence (P41161 whole entry): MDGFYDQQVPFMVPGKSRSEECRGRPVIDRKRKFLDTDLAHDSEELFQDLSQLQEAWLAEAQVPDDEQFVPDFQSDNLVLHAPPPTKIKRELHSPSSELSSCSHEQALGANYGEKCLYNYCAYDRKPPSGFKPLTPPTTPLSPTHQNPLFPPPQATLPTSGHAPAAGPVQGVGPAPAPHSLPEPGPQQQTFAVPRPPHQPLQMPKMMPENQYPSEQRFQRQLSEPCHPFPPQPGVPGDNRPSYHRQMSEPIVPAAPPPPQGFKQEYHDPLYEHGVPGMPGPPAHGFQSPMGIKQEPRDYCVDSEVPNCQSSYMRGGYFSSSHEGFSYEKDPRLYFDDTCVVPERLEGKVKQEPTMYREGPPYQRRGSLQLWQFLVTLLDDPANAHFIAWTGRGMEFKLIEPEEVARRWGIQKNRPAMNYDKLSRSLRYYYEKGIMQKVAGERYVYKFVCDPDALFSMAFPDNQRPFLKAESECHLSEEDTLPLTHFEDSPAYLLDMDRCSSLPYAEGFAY
# CRX, sequence (O43186 whole entry): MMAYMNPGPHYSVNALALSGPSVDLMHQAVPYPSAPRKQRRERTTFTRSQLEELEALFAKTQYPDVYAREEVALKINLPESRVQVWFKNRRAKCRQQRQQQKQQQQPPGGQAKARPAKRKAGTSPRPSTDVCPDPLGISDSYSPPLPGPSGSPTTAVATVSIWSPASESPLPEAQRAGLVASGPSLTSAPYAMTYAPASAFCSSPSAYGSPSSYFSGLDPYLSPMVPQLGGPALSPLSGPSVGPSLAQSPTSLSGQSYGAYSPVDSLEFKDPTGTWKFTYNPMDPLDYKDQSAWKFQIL
# HSF1, sequence (Q00613 whole entry): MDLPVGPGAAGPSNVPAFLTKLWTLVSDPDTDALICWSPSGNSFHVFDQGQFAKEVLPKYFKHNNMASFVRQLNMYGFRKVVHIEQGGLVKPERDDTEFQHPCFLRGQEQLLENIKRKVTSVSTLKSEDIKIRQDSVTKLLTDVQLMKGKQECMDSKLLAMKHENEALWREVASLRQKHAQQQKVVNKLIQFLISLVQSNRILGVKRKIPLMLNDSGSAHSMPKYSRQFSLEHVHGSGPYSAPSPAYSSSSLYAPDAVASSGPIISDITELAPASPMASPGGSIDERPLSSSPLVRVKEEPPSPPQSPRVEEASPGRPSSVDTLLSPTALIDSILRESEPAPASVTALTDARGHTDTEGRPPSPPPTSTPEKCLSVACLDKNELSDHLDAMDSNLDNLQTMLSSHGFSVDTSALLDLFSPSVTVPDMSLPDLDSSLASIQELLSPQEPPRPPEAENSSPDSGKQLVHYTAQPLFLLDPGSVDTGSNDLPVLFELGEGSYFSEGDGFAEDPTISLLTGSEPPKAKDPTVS
# ETV1, sequence (P50549 whole entry): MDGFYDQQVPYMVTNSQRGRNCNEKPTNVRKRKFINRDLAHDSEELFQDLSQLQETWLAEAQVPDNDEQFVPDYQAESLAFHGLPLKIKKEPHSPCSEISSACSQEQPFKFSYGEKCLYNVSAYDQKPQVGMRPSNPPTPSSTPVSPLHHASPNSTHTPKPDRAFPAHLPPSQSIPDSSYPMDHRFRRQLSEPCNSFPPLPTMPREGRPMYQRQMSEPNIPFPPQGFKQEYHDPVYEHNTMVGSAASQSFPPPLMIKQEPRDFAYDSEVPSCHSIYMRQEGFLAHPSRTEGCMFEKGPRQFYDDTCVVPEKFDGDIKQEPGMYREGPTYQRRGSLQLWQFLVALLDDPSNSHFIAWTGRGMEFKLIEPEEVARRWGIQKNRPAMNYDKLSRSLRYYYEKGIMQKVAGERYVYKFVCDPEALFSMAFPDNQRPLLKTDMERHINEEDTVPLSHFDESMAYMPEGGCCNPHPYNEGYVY
# ELF1, sequence (P32519 whole entry): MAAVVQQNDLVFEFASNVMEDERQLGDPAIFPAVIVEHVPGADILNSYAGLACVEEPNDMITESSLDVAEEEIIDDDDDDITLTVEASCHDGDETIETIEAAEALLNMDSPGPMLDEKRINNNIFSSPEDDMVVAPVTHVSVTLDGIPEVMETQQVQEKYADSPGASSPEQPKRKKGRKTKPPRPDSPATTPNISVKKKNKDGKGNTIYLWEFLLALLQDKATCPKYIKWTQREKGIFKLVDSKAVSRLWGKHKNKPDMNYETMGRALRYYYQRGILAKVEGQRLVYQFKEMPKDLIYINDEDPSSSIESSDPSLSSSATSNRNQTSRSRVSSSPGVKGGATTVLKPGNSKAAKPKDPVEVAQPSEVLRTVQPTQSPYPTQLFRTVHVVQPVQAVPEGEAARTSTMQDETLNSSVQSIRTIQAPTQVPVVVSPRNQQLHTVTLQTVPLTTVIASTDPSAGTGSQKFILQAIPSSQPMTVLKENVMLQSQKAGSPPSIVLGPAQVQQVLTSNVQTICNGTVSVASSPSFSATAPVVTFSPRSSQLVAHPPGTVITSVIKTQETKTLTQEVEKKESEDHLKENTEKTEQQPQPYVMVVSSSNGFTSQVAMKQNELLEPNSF
# ELF4, sequence (Q99607 whole entry): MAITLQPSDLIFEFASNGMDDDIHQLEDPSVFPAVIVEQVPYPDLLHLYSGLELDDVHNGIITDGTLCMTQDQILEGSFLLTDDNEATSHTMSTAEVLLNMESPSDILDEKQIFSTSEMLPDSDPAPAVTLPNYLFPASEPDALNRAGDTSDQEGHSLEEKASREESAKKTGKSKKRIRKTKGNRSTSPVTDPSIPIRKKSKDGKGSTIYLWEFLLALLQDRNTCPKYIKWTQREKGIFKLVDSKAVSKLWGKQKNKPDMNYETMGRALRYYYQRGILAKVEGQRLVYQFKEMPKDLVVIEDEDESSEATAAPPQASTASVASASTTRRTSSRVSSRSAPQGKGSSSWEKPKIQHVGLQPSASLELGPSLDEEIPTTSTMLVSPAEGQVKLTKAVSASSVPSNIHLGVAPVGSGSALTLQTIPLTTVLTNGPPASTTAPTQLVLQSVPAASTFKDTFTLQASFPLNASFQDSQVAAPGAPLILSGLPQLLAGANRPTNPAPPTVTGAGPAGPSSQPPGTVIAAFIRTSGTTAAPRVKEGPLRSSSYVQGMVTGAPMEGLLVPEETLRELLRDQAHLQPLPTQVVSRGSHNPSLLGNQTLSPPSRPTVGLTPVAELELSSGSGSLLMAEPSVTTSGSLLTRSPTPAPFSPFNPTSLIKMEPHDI
# SPIB, sequence (Q01892 whole entry): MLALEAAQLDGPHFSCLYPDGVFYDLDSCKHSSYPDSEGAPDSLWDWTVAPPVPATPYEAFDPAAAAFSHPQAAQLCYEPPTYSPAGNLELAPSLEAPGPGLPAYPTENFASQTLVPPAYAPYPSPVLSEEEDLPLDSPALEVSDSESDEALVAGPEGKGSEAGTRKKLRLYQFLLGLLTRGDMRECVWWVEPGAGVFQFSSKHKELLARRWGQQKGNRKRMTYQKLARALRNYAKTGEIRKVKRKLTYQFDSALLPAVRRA
sequence,measurement,setting,value
CTCAGA,binding signal,[1],"1.07 fold enrichment (6-mer frequency, TF over GST control)"
same,binding signal,[2],"1.12 fold enrichment (6-mer frequency, TF over GST control)"
same,binding signal,[3],"1.13 fold enrichment (6-mer frequency, TF over GST control)"
same,binding signal,[4],"1.1 fold enrichment (6-mer frequency, TF over GST control)"
same,binding signal,[5],"1.14 fold enrichment (6-mer frequency, TF over GST control)"
same,binding signal,[6],"1.1 fold enrichment (6-mer frequency, TF over GST control)"
same,binding signal,[7],"1.04 fold enrichment (6-mer frequency, TF over GST control)"
same,binding signal,[8],"1.01 fold enrichment (6-mer frequency, TF over GST control)"
same,binding signal,[9],"1.02 fold enrichment (6-mer frequency, TF over GST control)"
same,binding signal,[10],"1.03 fold enrichment (6-mer frequency, TF over GST control)"
same,binding signal,[11],"1.14 fold enrichment (6-mer frequency, TF over GST control)"
same,binding signal,[12],"1.17 fold enrichment (6-mer frequency, TF over GST control)"
same,binding signal,[13],"1.16 fold enrichment (6-mer frequency, TF over GST control)"
same,binding signal,[14],"1.14 fold enrichment (6-mer frequency, TF over GST control)"
same,binding signal,[15],"1.01 fold enrichment (6-mer frequency, TF over GST control)"
same,binding signal,[16],"1.18 fold enrichment (6-mer frequency, TF over GST control)"
same,binding signal,[17],"1.27 fold enrichment (6-mer frequency, TF over GST control)"
same,binding signal,[18],"1.1 fold enrichment (6-mer frequency, TF over GST control)"
